# Laboratory results as given in the supplement of paper PMC6555819.
# System: VDR:RXRa (NR concentration 270 nM, RXRa partner concentration 90 nM)
# Test: PBM binding z-score (relative to random genomic background probes); higher = stronger binding; sequences stand for … in GC…GCGATTGACAGCGTAGAATGAAGG
# Procedure: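 Protein-binding microarray (Agilent 4x180K custom design, double-stranded 60-nt probes: 5' GC cap, 34-nt variable region, 24-nt constant primer region; full probe sequence given). Purified or IVT nuclear receptor:RXRα heterodimers (3:1 NR:RXRα, mostly 270:90 nM) or homodimers were incubated for 1 h in PBS with 2% milk and no ligand, then detected with Alexa488 antibodies. Fluorescence from o1-orientation probes (~5 replicates averaged) was converted to z-scores against 500 random hg19 background probes. Variable regions are seed direct-repeat (DR0–DR5) sites, all their single-nucleotide variants and half-site ablations.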
row,Sequence,PBM binding z-score
1,TCTAGTTGGTCACGGAGATCACACACGACGGGTA,0.966
2,CGTCCGAGGTCAGCAGGTCAGTGAAAGCGACGTG,4.86
3,TGTCAAAGTTAAAAGGTAACGTAAGTATCCACAC,0.375
4,TATACAGGTTCAAAGGCCAGAGTACGAATGTCGA,3.76
5,CCTTACTGGTCACTCCAGGTTATAGCATCGGAGT,0.952
6,TCATATAGGTAAATCCTAGGTGAAAGTCCGATCT,0.7
7,CCTTACGGGTCACTGACGGGTTATAGCATTTGGA,3.7
8,TAGCCTAGGTCAGACCGGGCCAGTATACGCTATA,0.854
9,TGTCCAAGTTCAAAGGTAACGTAAGTATCCACAC,4.6
10,ACTATTAGTTGAGATGAGGGCAACCGATAGGTTG,0.654
11,CCTACTGGGCCAAACAGGTCATTGATGCCGATAA,2.82
12,ATATGTAGGTTATCGGGTCATTTAGTTTGCGCAT,4.24
13,ATCGAGAGGTCGTGAGGTGAGTATACAGAAAGGC,3.3
14,ATCTCTAGGTAAAAGTTCCGTGAATCCCGAGGAT,-0.0559
15,CCTACTAGGCCAAAAAGGTCATTGATGCCGATAA,5.16
16,CCTACTGGGCCACGAAAGGTTATTGATTCAGTGA,0.818
17,CTACCAAGGTGAACAAGGTCGTTGATTACTATTC,5.95
18,CGTCCAAGGTCAAGGTCAGTGGAAGAGACTCGAA,4.89
19,ACAGACAGGTGATGAAGGCAACTCAGGCTATCAT,-0.257
20,CGTCCAAGGTCAAAGGTCAGTGGAGAGATGACGG,6.82

row,Sequence,PBM binding z-score
1,ATCTCTAGGTAACAAAGTTCAGTGAATGCCGAAC,3.18
2,ACCGAAAGGTCGAAGGTGAGTATACCCACCCGAA,2.95
3,GCAGACAGGTGAAACGCAGGTAACTCAGGGTGGC,-0.544
4,CAGCCTAGGTCAGCGCCAGTATAGGAGGAACGTT,0.303
5,CGAATTAGGTCATCCAGGACAGTGAATACATTGA,5.04
6,AGAATGAGGATATTAAGATCAGGGAATTGCGGTC,-0.178
7,GCATATAGGTTATACAAGGTGAAAGTCCGATTGT,1.57
8,ACAAGTTGGTCAGCTGAGGTCACACACAATTCGG,4.66
9,ACTCGGAGGACAAAGGTTAGAGCTACGCCAGTGA,0.555
10,CCGACTGGGGCAAGGTTACCATGACGCACAGCCA,-0.0991
11,TCTCGGAGGACACGAGGGTCAGAGCTTTCCAGAG,1.7
12,ATATGTAGGTTACATCCAGGTCATTCAGGCTATG,4.11
13,GCTAGTTGGTCAGTAAAAGGTCACACAACGGTCG,4.19
14,CCTAGTTGGTCAGGAGCTCACACACCGGATATGA,0.0372
15,TCATATAGGTAATACAGGTGGAAGTCGGCATCTA,1.14
16,CCTACTAGTTGACCATAAGGGCAACCGAAGCTCG,0.471
17,TCTTGTACATCAAAGGTTAAGAAAGCCGAAGCCT,1.55
18,ATATCTAGGTTATCGGGTCATTCAGTTTGCGCAT,5.12
19,AATACAGTGTCACTAGGCCAGAGTAGGTACGAAT,-0.0369
20,ATCTCTAGGTAAAAGCTCAGTGAATCCCGAGGAT,-0.227
